# Assay outcomes: PubChem, Sanford-Burnham Center for Chemical Genomics
# Artemis inh – Artemis endonuclease inhibitors, primary screen, biochemical, fluorescence intensity, FAM/BHQ-1 hairpin substrate; Protein artemis (Homo sapiens), Q96SD1; recombinant Artemis, quenched FAM hairpin cleavage fluorescence; inhibition, % at 10 µM; hit rate 0.78% among 30,000;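 active = at 10 µM dose, at least 30% inhibition, measured as corrected fluorescence normalized to stimulator and neutral control wells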
# Target sequence (Q96SD1 whole entry, looked up): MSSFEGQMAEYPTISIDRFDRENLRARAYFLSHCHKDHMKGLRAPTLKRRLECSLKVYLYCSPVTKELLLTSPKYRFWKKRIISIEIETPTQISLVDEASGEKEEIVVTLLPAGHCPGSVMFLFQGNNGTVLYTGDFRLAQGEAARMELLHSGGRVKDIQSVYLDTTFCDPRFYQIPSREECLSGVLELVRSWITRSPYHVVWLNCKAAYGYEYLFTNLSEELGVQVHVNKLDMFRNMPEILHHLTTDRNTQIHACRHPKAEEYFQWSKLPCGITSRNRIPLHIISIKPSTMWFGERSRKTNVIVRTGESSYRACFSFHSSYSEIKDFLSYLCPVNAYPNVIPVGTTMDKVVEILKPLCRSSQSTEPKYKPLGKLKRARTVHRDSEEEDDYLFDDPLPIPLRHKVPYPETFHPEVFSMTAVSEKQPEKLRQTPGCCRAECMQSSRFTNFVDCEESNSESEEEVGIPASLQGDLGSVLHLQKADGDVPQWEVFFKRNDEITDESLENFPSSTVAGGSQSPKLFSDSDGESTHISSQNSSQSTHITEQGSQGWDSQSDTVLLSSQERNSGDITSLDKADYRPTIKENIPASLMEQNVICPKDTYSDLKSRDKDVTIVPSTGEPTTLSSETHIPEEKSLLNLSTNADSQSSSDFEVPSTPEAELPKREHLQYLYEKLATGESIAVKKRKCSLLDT
# Numbers without * were called inactive. This excerpt belongs to a sample that is enriched for hits.
SMILES,Artemis inh
CCn1c(SCC(=O)Nc2oc(-c3ccccc3)c(-c3ccccc3)c2C#N)nnc1-c1ccco1,26
CCCCCCn1c(N2CCN(c3cccc(Cl)c3)CC2)nc2c1c(=O)[nH]c(=O)n2C,35*
COc1ccccc1Nc1nc(C)cc(C)c1C(N)=O,-1
Cn1c(=O)[nH]c(=O)c2c1nc(N1CCOCC1)n2CCCSc1ncccn1,-3
Cc1cc(C)n(-c2nc(Nc3ccccc3C(F)(F)F)nc(-n3nc(C)cc3C)n2)n1,57*
CCCCNc1nc2ccccc2[nH]1,1
CC(C)(C)NS(=O)(=O)c1cnc(Cl)c(Cl)c1,-4
COc1ccccc1N1CCN(c2nnc(-c3ccc(F)cc3)c3ccccc23)CC1,3
Cn1cccc1C(=O)C(=O)Nc1cccc(Cl)c1Cl,1
CC(=O)C1=C(C)NC(SCc2cccc([N+](=O)[O-])c2)=C(C#N)C1c1ccco1 (stereo unspecified),5
O=C(O)CCC(=O)Nc1nc(-c2ccccc2)cs1,2
Cc1nc2ccccn2c1/C(O)=C1\C(=O)C(=O)N(CCCn2ccnc2)C1c1ccncc1 (stereo unspecified),3
O=C(NNc1c2ccccc2nc2ccccc12)c1ccc(O)cc1O,38*
[O-]/[N+](=C\c1ccncc1)c1ccccc1,4
CCn1c(SCC(=O)Nc2sc3c(c2C#N)CCCC3)nnc1-c1ccco1,8
CCc1nn(CC(=O)N2CCN(Cc3ccc4c(c3)OCO4)CC2)c(=O)c2cc3occc3n12,-1
Cc1ccccc1Nc1cc2ccccc2c(=O)[nH]1,31*
CCOC(=O)c1cc2c(=O)n3cccc(C)c3nc2n(CC2CCCO2)c1=NC(C)=O (stereo unspecified),2
COc1cccc(OC)c1C(=O)N1CCN(S(=O)(=O)c2ccc(C)cc2)CC1,0
O=C(NCc1ccc(Cl)c(Cl)c1)c1ccco1,-2
N#Cc1nc(-c2ccc(OCc3ccc(Cl)cc3)cc2)oc1NCCCn1ccnc1,49*
S=c1[nH]nc(-c2ccccc2)o1,2
CCCCCCCCC/C(=N\O)c1ccccn1,35*
Cc1cc(/C=N/n2cnnc2)c(C)n1-c1cccc(Cl)c1,10
COc1ccc(C2C(C(=O)c3ccc(C)o3)=C(O)C(=O)N2c2cc(C)on2)cc1OC (stereo unspecified),2
SMILES,Artemis inh
COc1ccc(NC2CS(=O)(=O)CC2NCc2ccccc2)cc1 (stereo unspecified),-2
CCCN(CC1CC1)C(=O)CSc1nnc(-c2cc(-c3cccs3)nc3ccccc23)o1,13
CCN(C(=O)c1cc2cccc(OC)c2oc1=O)C1CCCCC1,5
Cc1nc(=O)c(-c2ccccc2)c(C)n1CCCCCC(=O)O,-8
COc1cccc(C(=O)NC(=S)Nc2ccc3c4c(cccc24)CC3)c1,1
CCOC(=O)N1CCN(C(=O)c2ccc(N3C(=O)c4ccccc4C3=O)cc2)CC1,-7
NNC(=O)Cn1c(SCc2ccccc2)nc2ccccc21,0
O=C(N/N=C\c1ccc(-c2ccccc2[N+](=O)[O-])o1)C1COc2cc3ccccc3cc2O1 (stereo unspecified),36*
Cc1ccc(S(=O)(=O)N2CCN(CC(=O)NC(=O)NCc3ccccc3)CC2)cc1C,1
CCCCn1c(=NC(=O)c2ccc3c(c2)OCO3)c(C#N)cc2c(=O)n3cccc(C)c3nc21,40*
O=C(N/N=C\c1ccc(COc2ccc([N+](=O)[O-])cc2)o1)c1ccc(Cl)cc1,12
Cc1cc(-c2cc(-c3ccc(Cl)cc3)nc(N)c2C#N)co1,28
c1ccc2c(N3CCCC3)nc(-c3ccncc3)nc2c1,3
CC(=O)N/C(=C/c1ccc2c(c1)OCO2)C(=O)NCCCO,-13
Brc1ccc(-c2cnnc(N3CCCC3)n2)cc1,-12
Cc1sc(NC(=O)C2CCCCC2C(=O)O)c(C(N)=O)c1-c1ccc(C(C)C)cc1 (stereo unspecified),27
c1ccc(-c2cn3nc4c(nc3n2)CCCC4)cc1,34*
Clc1ccc(CON/C=N/c2ncnc3sccc23)c(Cl)c1,4
Cn1cc(Br)c(C(=O)NC2CCCCC2)n1,-7
O=C(CN1CCCC1)N/N=C/c1ccc(-c2cccc(Cl)c2)o1,0
Cc1[nH][nH]c(=O)c1C(c1c(C)[nH][nH]c1=O)c1cn(Cc2cccc3ccccc23)c2ccccc12,47*
CCCc1cc2c(cc1NC(=O)c1ccc(Br)cc1)OCO2,4
COc1ccc2nc(NC(=O)C3CCN(S(=O)(=O)c4cnc[nH]4)CC3)sc2c1,4
Cc1ccc(C(=O)COC(=O)CNS(=O)(=O)c2ccccc2)cc1[N+](=O)[O-],-10
COc1cc(C2Nn3c(nnc3-c3ccccc3OC)S2)ccc1O (stereo unspecified),4
SMILES,Artemis inh
CCOc1ccc(S(=O)(=O)N(CC(=O)N/N=C/c2ccc(-c3ccc([N+](=O)[O-])cc3)o2)c2ccccc2)cc1,27
COc1ccc(C2CC(c3ccc(Cl)cc3)Nc3nc(NC(=O)c4ccco4)nn32)cc1 (stereo unspecified),54*
CCn1c(SCc2ccc(F)cc2)nnc1-c1nn(-c2ccccc2)ccc1=O,6
Cn1c(C(F)(F)F)nc2c(=O)oc3ccccc3c21,5
Clc1ccc(COn2nnc3ccccc32)c(Cl)c1,-4
CNc1nc(SCc2ccc(C)cc2)nc2c1CCCC2,-4
CCOC(=O)c1ccc(NC(=O)COc2ccc(S(=O)(=O)NC(C)(C)C)cc2)cc1,3
CCN1CCn2c3c(c4cc(Br)ccc42)CCCC31 (stereo unspecified),-10
COC(=O)c1ccc(NC(=O)CN2C(=O)CNC2=O)cc1,-3
Nc1ccc2nc(-c3ccc(N)c(Cl)c3)[nH]c2c1,22
Cc1ccc2nc(N/N=C\c3ccc([N+](=O)[O-])o3)nc(-c3ccccc3)c2c1,39*
COc1ccc(C(=O)c2c(C(F)(F)F)oc3c2C(=O)c2ccccc2C3=O)cc1,28
Cc1ccc2cc(CCNC(=O)c3ccc(Br)o3)c(=O)[nH]c2c1,4
COC(=O)c1c(-c2ccc3ccccc3c2)csc1NC(=O)Cc1ccc(OC)c(OC)c1,11
O=C(O)C1CSC(CCc2ccccc2)N1 (stereo unspecified),-5
COc1ccc(NC(=O)Nc2ccccc2C(=O)N2CCCC2)cc1,1
Cc1cccc2cc(=O)[nH]c(C)c12,-3
COc1cc(/C=N\NC(=O)Cn2nnc3ccccc32)cc(OC)c1OC,4
CCNC(=O)NC(=O)CSc1nc2ccccc2n1CCOC,-3
CCOc1ccc(/C(O)=C2/C(=O)C(=O)N(c3nc(C)c(C)s3)C2c2ccco2)cc1 (stereo unspecified),43*
O=C(Nc1ccc2oc(-c3cccc4ccccc34)nc2c1)c1ncn[nH]1,32*
Cc1cc(Cl)ccc1OCCCC(=O)NO,63*
Cn1c(C(=O)O)c(CC(=O)NCc2cccnc2)c2ccccc21,0
Cc1ccc(NC(=O)CN2C(=O)S/C(=C\c3cccn3-c3cccc(C(=O)O)c3)C2=O)c(C)c1,32*
CCN(CC)CCN1C(=O)C(=O)/C(=C(/O)c2ccc(OC)cc2)C1c1ccco1 (stereo unspecified),-2
O=C(c1ccc(O)cc1)c1ccc(Cl)cc1,8
